The text below walks through data of PubChem BioAssay AID1835 (Johns Hopkins Ion Channel Center, 2009).

Among all 2,400 compounds or so, about 750 (31%) were called active. The list shows a part of the results. A number with no mark means an inactive call.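 The calls were made as follows: active = median signal gain over dofetilide-blocked control wells reaching their mean plus 3 SD, so readout 1 at least 0; inactive = the rest.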

The target of this test is Voltage-gated inwardly rectifying potassium channel KCNH2 (Homo sapiens) (UniProt Q12809). Briefly: hERG protection against dofetilide inhibition, confirmation, cell-based, thallium flux, duplicate retest, dofetilide IC70 (AID 1835). The conditions noted are these: hERG cell line, FluxOR thallium flux, dofetilide-blocked; at 10 µM; stronger effect = higher value.
Sequence of Voltage-gated inwardly rectifying potassium channel KCNH2 (Homo sapiens) (Q12809 whole entry, looked up): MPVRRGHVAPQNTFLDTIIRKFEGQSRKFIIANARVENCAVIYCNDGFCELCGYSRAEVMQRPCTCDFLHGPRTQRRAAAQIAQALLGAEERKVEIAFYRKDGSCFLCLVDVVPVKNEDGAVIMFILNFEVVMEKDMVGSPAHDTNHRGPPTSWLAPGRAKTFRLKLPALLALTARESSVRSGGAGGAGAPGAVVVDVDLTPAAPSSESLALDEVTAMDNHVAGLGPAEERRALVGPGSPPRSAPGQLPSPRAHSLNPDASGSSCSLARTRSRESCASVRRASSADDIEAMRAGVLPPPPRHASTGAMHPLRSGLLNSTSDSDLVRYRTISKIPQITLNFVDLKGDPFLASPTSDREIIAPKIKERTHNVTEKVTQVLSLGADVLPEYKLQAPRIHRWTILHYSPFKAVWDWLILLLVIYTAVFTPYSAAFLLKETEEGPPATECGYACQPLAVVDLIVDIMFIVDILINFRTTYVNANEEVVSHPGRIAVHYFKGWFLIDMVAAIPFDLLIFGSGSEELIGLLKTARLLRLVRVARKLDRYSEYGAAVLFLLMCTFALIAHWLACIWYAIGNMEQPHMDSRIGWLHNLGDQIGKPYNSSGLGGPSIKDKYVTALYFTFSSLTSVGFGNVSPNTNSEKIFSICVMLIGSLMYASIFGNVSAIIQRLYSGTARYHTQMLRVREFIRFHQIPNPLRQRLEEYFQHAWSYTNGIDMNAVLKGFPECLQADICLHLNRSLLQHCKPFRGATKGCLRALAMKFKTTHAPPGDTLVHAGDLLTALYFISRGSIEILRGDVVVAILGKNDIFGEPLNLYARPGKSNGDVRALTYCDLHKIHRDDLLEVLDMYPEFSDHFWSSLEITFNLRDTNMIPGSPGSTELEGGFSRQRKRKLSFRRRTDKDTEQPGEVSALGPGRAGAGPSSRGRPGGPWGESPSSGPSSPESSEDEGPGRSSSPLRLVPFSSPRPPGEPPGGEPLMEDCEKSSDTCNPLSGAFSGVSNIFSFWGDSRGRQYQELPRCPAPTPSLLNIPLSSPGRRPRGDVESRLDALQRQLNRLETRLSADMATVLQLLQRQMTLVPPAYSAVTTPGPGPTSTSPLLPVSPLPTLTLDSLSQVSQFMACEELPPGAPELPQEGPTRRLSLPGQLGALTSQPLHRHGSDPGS
Consider `Cc1cccc(NC(=S)NNC(=O)c2csc3c2CCC(C)C3)c1` (stereo unspecified), for which the activity increase over dofetilide control, less the hit threshold was -3%.

As to `CCCOc1ccc(C(=O)N(CC(C)C)c2c(N)n(Cc3ccccc3)c(=O)[nH]c2=O)cc1`, the activity increase over dofetilide control, less the hit threshold was -7%.

In the case of `CCOC(=O)c1c(O)c2ccccc2n(C)c1=O`, the activity increase over dofetilide control, less the hit threshold was 5% (active).

As for `C/C(=N\Nc1nc(C)c(C)s1)c1ccc([N+](=O)[O-])cc1`, the activity increase over dofetilide control, less the hit threshold is 22% (active).

Consider `O=C(N/N=C1/C(=O)c2cccc3cccc1c23)c1ccc(Cl)cc1`, for which the activity increase over dofetilide control, less the hit threshold is 52% (active).

For `O=C(CN1C(=O)S/C(=C\c2cc(Cl)c(O)c(Cl)c2)C1=O)Nc1ccccc1`, the activity increase over dofetilide control, less the hit threshold is -21%.

For `CC(NC(=O)NC1CCCCC1)c1ccccc1` (stereo unspecified), the activity increase over dofetilide control, less the hit threshold is 9% (active).

Regarding `Cc1ccc(O)c(C(=O)CC(=O)c2ccccc2Cl)c1`, the activity increase over dofetilide control, less the hit threshold is -2%.

`Cc1ccc(S(=O)(=O)NC(=S)NC2CCCCC2)cc1`: the activity increase over dofetilide control, less the hit threshold was 3% (active).

As for `COc1cc(/C=N/n2cnc3scc(-c4cccs4)c3c2=O)cc(OC)c1OC`, the activity increase over dofetilide control, less the hit threshold is -5%.

With `O=C1C=C(Nc2cccc3cccnc23)c2ccccc2C1=O`, the activity increase over dofetilide control, less the hit threshold is -5%.

Take `CC12CCC(C(=O)OC3CCCCC3)(OC1=O)C2(C)C` (stereo unspecified): the activity increase over dofetilide control, less the hit threshold is -17%.

Take `CCSC(=S)c1c(C)[nH]n(-c2ccccc2)c1=O`: the activity increase over dofetilide control, less the hit threshold was -19%.

Regarding `CCn1c(O)c(N=NC(=S)NCC2CCCO2)c2ccccc21` (stereo unspecified), the activity increase over dofetilide control, less the hit threshold is -1%.

With `CCCN1Cc2cccc(C(=O)NCc3cccs3)c2C1=O`, the activity increase over dofetilide control, less the hit threshold was -21%.

With `O=c1c2cc(Cl)ccc2[nH]c(=S)n1Cc1cccs1`, the activity increase over dofetilide control, less the hit threshold was -8%.

`Cc1nonc1OCCNc1ccc([N+](=O)[O-])cc1`: the activity increase over dofetilide control, less the hit threshold was -2%.

On to `Cc1cc(=O)[nH]c(SCC(=O)NC2CCCCC2)n1`, for which the activity increase over dofetilide control, less the hit threshold is 0%.

Consider `CC(NS(=O)(=O)c1ccccc1)C(N)=O` (stereo unspecified), for which the activity increase over dofetilide control, less the hit threshold was -10%.

For `CCOc1ccc(S(=O)(=O)N2CCN(Cc3ccc4c(c3)OCO4)CC2)cc1C`, the activity increase over dofetilide control, less the hit threshold was -31%.

Take `Cc1ccc(CNC(=O)CN2C(C)CCCC2C)cc1` (stereo unspecified): the activity increase over dofetilide control, less the hit threshold was -7%.

In the case of `CCOc1ccc2[nH]cc(S(=O)(=O)c3ccc(F)cc3)c(=O)c2c1`, the activity increase over dofetilide control, less the hit threshold is -19%.

On to `COc1ccc(-c2nc(=S)c3c([nH]2)Oc2ccc(C)cc2C3)cc1O`, for which the activity increase over dofetilide control, less the hit threshold is -22%.

In the case of `Cc1ccc2nc(-c3ccncc3)cc(C(=O)Nc3ccc4c(c3)OCCO4)c2c1`, the activity increase over dofetilide control, less the hit threshold was -15%.

`Cc1ccc(NC(=O)c2noc3c2CCC3)cc1C`: the activity increase over dofetilide control, less the hit threshold is -11%.

As for `CCCn1c(SCN2C(=O)c3ccccc3C2=O)nc2cc(Cl)ccc2c1=O`, the activity increase over dofetilide control, less the hit threshold is 20% (active).

On to `Oc1c(Br)cc(Br)cc1C=Nc1cccc2ncccc12`, for which the activity increase over dofetilide control, less the hit threshold is -7%.

With `COc1cc2c(=O)nc3n(c2cc1OC)C(c1ccccc1)N=C(N)N3` (stereo unspecified), the activity increase over dofetilide control, less the hit threshold is -8%.

In the case of `COc1ccc(-c2csc(NC(=S)NC(=O)c3cccs3)n2)cc1Br`, the activity increase over dofetilide control, less the hit threshold is 6% (active).

With `CCN1C(=O)/C(=C\c2ccc(-c3cccc(C(=O)OC)c3)o2)SC1=Nc1ccc(C(=O)O)cc1`, the activity increase over dofetilide control, less the hit threshold is -3%.

For the molecule `O=C(CCN1C(=O)/C(=C\C=C\c2ccccc2)SC1=S)Nc1cccc(C(=O)O)c1`, the activity increase over dofetilide control, less the hit threshold is 93% (active).

Regarding `CCOc1ccccc1NC(=S)NC(=O)c1ccco1`, the activity increase over dofetilide control, less the hit threshold is 3% (active).

`COc1cccc(OC)c1C(=O)NC(=S)N1CCN(c2ccc(C(F)(F)F)cc2[N+](=O)[O-])CC1`: the activity increase over dofetilide control, less the hit threshold was 6% (active).

`O=C(NC(=S)N1CCCC1)c1ccc(Cl)cc1`: the activity increase over dofetilide control, less the hit threshold was 0%.

For the molecule `C/C(=N\N1CCN(C2c3ccccc3-c3ccccc32)CC1)c1ccncc1`, the activity increase over dofetilide control, less the hit threshold was -18%.

Turning to `Cn1c(=O)c2c(nc(Cl)n2CC(=O)N2CCCCC2)n(C)c1=O`, the activity increase over dofetilide control, less the hit threshold was -11%.

Take `COC(=O)c1ccc(C2C(C#N)=C(N)Oc3cc(O)ccc32)cc1` (stereo unspecified): the activity increase over dofetilide control, less the hit threshold was 69% (active).

For `COc1ccc(Cl)cc1C(=O)Nc1cccnc1Cl`, the activity increase over dofetilide control, less the hit threshold is -8%.

Regarding `O=C(COc1ccc2ccccc2c1Br)Nc1cccnc1`, the activity increase over dofetilide control, less the hit threshold is 31% (active).

For the molecule `CC(C)(C)NC(=O)C(=O)NNC(=O)c1ccccc1`, the activity increase over dofetilide control, less the hit threshold is -5%.

On to `CCOC(=O)c1c(CC(C)C)csc1NC(=O)c1ccccc1C(=O)O`, for which the activity increase over dofetilide control, less the hit threshold was -13%.

Turning to `COc1ccc(C(=O)CC(=O)C(=O)Nc2ccccc2OC)cc1`, the activity increase over dofetilide control, less the hit threshold was 2% (active).

Consider `Cc1ccc(C(=O)N2CCN(c3ccccc3)CC2)cc1S(=O)(=O)N1CCCC1`, for which the activity increase over dofetilide control, less the hit threshold was 19% (active).

For `Cc1snnc1C(=O)NC(=S)Nc1ccccc1`, the activity increase over dofetilide control, less the hit threshold is 30% (active).

Regarding `CCCCC(=O)Nc1ccc(NCc2ccc(C)s2)cc1`, the activity increase over dofetilide control, less the hit threshold was 14% (active).

As to `Cc1ccc(SCc2ccc(C(=O)N3CCCC3)cc2)cc1`, the activity increase over dofetilide control, less the hit threshold was 9% (active).

Regarding `Cc1nc(Oc2ccc(Cl)cc2)c2oc3ccccc3c2n1`, the activity increase over dofetilide control, less the hit threshold is -9%.

Take `C/C(=N/NC(=O)c1ccncc1)c1ccc2c(c1)OCO2`: the activity increase over dofetilide control, less the hit threshold was -9%.

With `S=c1[nH]nc(Nc2ccc(Cl)cc2)s1`, the activity increase over dofetilide control, less the hit threshold is -3%.

For `Cn1cnnc1SCC(=O)NCc1ccccc1`, the activity increase over dofetilide control, less the hit threshold was -20%.

Regarding `COc1ccc(N2C(=O)CCC(C(=O)O)C2c2ccc(F)cc2)cc1` (stereo unspecified), the activity increase over dofetilide control, less the hit threshold is -5%.
